Assay outcomes (PubChem BioAssay)
In the library only some 2.6% were active in any assay of this set; here they are far more common.
PAFAH1B2 inh – inhibitors of human PAFAH1B2; P68402; recombinant PAFAH1B2, FP-rhodamine activity probe, fluorescence polarization; inhibition, % at 3.39 µM; hit rate 1.2% among 340,000; AID 492953;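 active = inhibition above the mean of all tested compounds plus 3 SD, cut at about 24% in these data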
PAFAH2 FP inh – inhibitors of human PAFAH2. recombinant PAFAH2, FP-rhodamine activity probe, fluorescence polarization. hit rate 0.99% among 340,000. AID 492956. Q99487. inhibition, % at 3.39 µM;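 active = inhibition above the mean over all tested compounds plus 3 SD, cut at about 30% in these data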;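 also: inhibitors block probe labeling of enzyme so polarization drops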
PAFAH1B3 inh – PAFAH1B3 (human) inhibition. Q15102. inhibition, % at 3.39 µM. hit rate 0.28% among 340,000. recombinant PAFAH1B3, FP-rhodamine probe, fluorescence polarization;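 active = inhibition above the screen-wide average of all tested compounds plus 3 SD, cut at about 25% in these data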
PKA-R2B act – PKA-R2B complex activation | activation, % at 11.4 µM | hit rate 0.079% among 340,000 | P22694+P31323 | PKA-R2B holoenzyme dissociation, Cy5-IP20 fluorescence polarization; R2B truncated from residue 108, S112A mutant; 0% DMSO only, 100% 113 µM cGMP;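 active = activation above a cutoff set at the mean over all compounds plus 3 SD, cut at about 18% in these data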;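 also: higher means more holoenzyme dissociation and a rise in polarization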
Target sequence (P31323 whole entry, looked up, other chains not shown, the tested form may be a part): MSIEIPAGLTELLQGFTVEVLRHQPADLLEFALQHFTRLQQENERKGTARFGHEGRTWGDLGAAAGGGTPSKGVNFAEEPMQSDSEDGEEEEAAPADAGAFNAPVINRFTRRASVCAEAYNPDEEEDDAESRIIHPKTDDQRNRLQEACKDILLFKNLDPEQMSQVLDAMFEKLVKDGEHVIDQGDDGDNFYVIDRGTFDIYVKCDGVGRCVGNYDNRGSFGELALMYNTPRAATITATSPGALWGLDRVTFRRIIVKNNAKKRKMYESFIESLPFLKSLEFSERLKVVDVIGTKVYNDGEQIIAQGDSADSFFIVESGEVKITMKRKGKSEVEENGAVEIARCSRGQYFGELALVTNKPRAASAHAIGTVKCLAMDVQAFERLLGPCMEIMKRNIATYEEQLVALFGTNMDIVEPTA
PKA-R1A act – activators of PKA-R1A complex | P00514+P68181 | PKA-R1A dissociation, Cy5-IP20 fluorescence polarization; scaled: DMSO 0%, 113 µM cGMP 100% | hit rate 0.083% among 340,000 | activation, % at 11.4 µM;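 active = percent activation above the mean of all tested compounds plus 3 SD, cut at about 19% in these data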;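 also: higher means more PKAc released from R1A so a rise in polarization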
pPAFAH FP inh – pPAFAH (human) enzyme inhibition; recombinant pPAFAH, FP-rhodamine probe fluorescence polarization; inhibition, % at 3.39 µM; hit rate 1.5% among 330,000;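 active = inhibition above the mean inhibition across the screen plus 3 SD, cut at about 25% in these data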;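 also: inhibitors block binding of the rhodamine activity-based probe so polarization drops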
PAFAH2 FP conf – PAFAH2 (human) inhibition, confirmed | shares compounds with PAFAH2 FP inh | recombinant PAFAH2, FP-rhodamine activity probe, fluorescence polarization | inhibition, % at 3.39 µM | hit rate 65% among 2,300;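 active = mean inhibition over three repeats above a set limit taken from the earlier primary screen, cut at about 30% in these data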;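 also: inhibitor blocks binding of rhodamine activity probe so polarization falls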
Each line names hits and unclear results; the compound was inactive in the other large screens (follow-up assays come after a bar, where shown).

Cn1ccc(C(=O)OCC(=O)Nc2cccc(Cl)c2)n1	PAFAH2 FP inh 83.2 | PAFAH2 FP conf 78.1
Cc1nn(-c2ccc(F)cc2)c(Cl)c1/C=C/C(=O)OCC(=O)Nc1ccc(F)cc1F	none
Nn1c(SCC(=O)Nc2cccnc2Cl)nnc1-c1ccccc1	none
COc1ccc(C(=O)N/N=C/c2cc3ccccc3[nH]c2=S)cc1	PAFAH2 FP inh 43 | PAFAH2 FP conf inactive
Cc1cc(C(=O)OCC(=O)NCc2ccccc2Cl)c(C)o1	PAFAH2 FP inh 51 | PAFAH2 FP conf 50
CN1CCN(C(=O)c2ccc(OCCOc3ccccc3)cc2)CC1	none
CC1CCCCN1S(=O)(=O)c1ccc(C(=O)Nc2ccccc2-c2nc3ccccc3[nH]2)cc1 (configuration not stated)	PAFAH2 FP inh 37 | PAFAH2 FP conf inactive
O=C(NCCCN1CCCC1=O)c1cccc(NS(=O)(=O)c2ccccc2)c1	none
CC1(CNC(=O)C(=O)NCC2(C)CO2)CO1 (configuration not stated)	none (no result: pPAFAH FP inh)
CCC1CCCCN1C(=O)CCS(=O)(=O)c1ccccc1 (configuration not stated)	none
O=C(COC(=O)c1cccc(S(=O)(=O)N2CCCC2)c1)Nc1ccccc1	PAFAH2 FP inh 72 | PAFAH2 FP conf 76
COc1ccc(C(=O)COC(=O)/C=C/c2ccc(S(=O)(=O)Nc3cccc(S(N)(=O)=O)c3)cc2)cc1	PAFAH2 FP inh 32 | PAFAH2 FP conf inactive
Cc1ccc(N2CC(O)CSC2=Nc2ccccc2)cc1 (configuration not stated)	none (no result: PAFAH1B2 inh, PAFAH2 FP inh, PAFAH1B3 inh, pPAFAH FP inh)
O=C(COC(=O)CC(c1ccccc1)c1ccccc1)Nc1cccc(F)c1	PAFAH2 FP inh 77 | PAFAH2 FP conf 69
COc1ccc(/C=N/Nc2ccc(C(=O)O)cc2)cc1Br	none
CCOc1ccccc1-n1nnnc1SCC(=O)N1CCCC1=O	PAFAH2 FP inh 66 | PAFAH2 FP conf 56
O=C(COC(=O)/C=C/c1ccccc1)NCc1cccs1	PAFAH2 FP inh 60.6 | PAFAH2 FP conf 47.5
Cc1ccc(S(=O)(=O)N2CCCCC2)cc1NC(=O)c1nn(C)c(=O)c2ccccc12	none (no result: pPAFAH FP inh)
Cc1ccc(-n2ncc(C(=O)N3CCc4ccccc4C3)c2NC(=O)c2ccco2)cc1C	PAFAH2 FP inh 35 | PAFAH2 FP conf inactive
COc1ccc(CNS(=O)(=O)c2ccc(-n3cnnn3)c(C)c2)cc1	none
CC(NC(=O)c1ccc(Cl)c(S(=O)(=O)N2CCCCCC2)c1)c1cccnc1 (configuration not stated)	none
Cc1cccc(NC(=O)COC(=O)[C@@H]2CCCN2C(=O)c2cccs2)c1	none
CCN1C(=O)C(=O)N(CC(=O)N2CCC(C)Sc3ccccc32)C1=O (configuration not stated)	none
Cc1cc(C(=O)OCC(=O)NCc2ccc(Cl)cc2Cl)c(C)o1	PAFAH2 FP inh 37 | PAFAH2 FP conf inactive
Cc1ccc(OC(C)C(=O)Nc2ccc(S(=O)(=O)Nc3cc(C)on3)cc2)cc1 (configuration not stated)	none
O=C1CCCN1C(=O)COc1ccccc1[N+](=O)[O-]	PAFAH2 FP inh 30 | PAFAH2 FP conf inactive
CC(NC(=O)COC(=O)/C=C/c1ccc(Cl)cc1)c1ccccc1 (configuration not stated)	PAFAH2 FP inh 31 | PAFAH2 FP conf inactive
COc1ccccc1CNC(=O)COC(=O)c1c[nH]c2ccccc12	PAFAH2 FP inh 33.4 (no result: pPAFAH FP inh) | PAFAH2 FP conf inactive
O=c1oc2ccccc2c(Nc2ccc3ccccc3c2)c1[N+](=O)[O-]	PAFAH2 FP inh 34 | PAFAH2 FP conf inactive
Cc1ccc(C)c(OCCn2cc(C(=O)O)c3ccccc32)c1	none (no result: PAFAH1B2 inh, PAFAH2 FP inh, PAFAH1B3 inh, PKA-R2B act, PKA-R1A act)
COc1ccc(/C=C/C(=O)OCC(=O)Nc2cccc(C(C)=O)c2)cc1	PAFAH2 FP inh 90 | PAFAH2 FP conf 81
O=C(Cn1[nH]c(=O)c2ccccc2c1=O)NCCN1C(=O)S/C(=C\c2ccccc2)C1=O	PAFAH2 FP inh 31 | PAFAH2 FP conf inactive
COc1ccccc1CNC(=O)CN1C(=O)NC(c2ccccc2)(c2ccccc2)C1=O	none
COc1ccc(/C=C/C(=O)OCC(=O)Nc2cc(C(N)=O)cc(C(N)=O)c2)cc1	none
CCCNS(=O)(=O)c1cc2c3c(c1)C(C)C(=O)N3CCC2 (configuration not stated)	none
O=c1[nH]cc(-c2ccc(Br)cc2)n1Cc1ccccc1	none
CCN(CC)c1ccc(C(=O)OCC(=O)N(C)Cc2ccccc2)cc1	PAFAH2 FP inh 48 | PAFAH2 FP conf 36
Cc1ccc(/C=C/C(=O)OCC(=O)NCc2cccs2)o1	PAFAH2 FP inh 68.1 | PAFAH2 FP conf 53.3
CCN(CC)c1ccc(C(=O)OCC(=O)N2CCCC2)cc1	PAFAH2 FP inh 36 | PAFAH2 FP conf inactive
